Compounds with a hit are over-represented: about 7.1% of the library has one in this group of screens.
p53 reactivation – mutant p53 re-activation in reporter cells; H1299 p53-A138V BP100-luciferase reporter, luminescence, 24 h; Potency, µM (doses to about 92.2 µM), inactives show top-dose activity change, positive = activation, most hits filed as activators; hit rate 0.063% among 320,000; note: % of control where 0% means no effect; nearly all actives have a fitted effect of over 45% in size
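p53-null H1299 cells stably carrying temperature-sensitive p53-A138V and a BP100-luciferase reporter were pinned with compounds (4-point, 1:5 series) and held 24 hrs at 37 deg C. Luminescence was read 10 min after detection reagent.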
ELG1 DNA repair – inhibitors of ELG1-dependent DNA repair in HEK293T cells | hit rate 2.3% among 330,000 | HEK293T ELG1-luciferase reporter, luminescence, 16 h; DNA damage induced by 5-fluorouridine | Potency, µM (top dose mostly 46.1 µM), for inactives: at the highest dose activity change, negative = inhibition, hits mostly inhibitors; note: % is set by controls: 0 for no effect and ±100 for the full control effect; nearly all actives have a fitted effect of over 55% in size
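HEK293T cells expressing luciferase-tagged ELG1 (2,000/well) received 5-Fluorouridine plus compound or DMSO for 16 hr at 37 °C. Luciferase was read by ONE-Glo luminescence after 30 min at room temperature.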
ELG1 genotoxic – genotoxicity induction in ELG1-luciferase HEK293T cells | HEK293T ELG1-luciferase reporter, luminescence, 16 h | Potency, µM (top dose mostly 46 µM), without a hit: at the top dose activity change, positive = activation, usual class: activators | hit rate 1.3% among 330,000 | AID 504466; note: % of control where 0% means no effect; nearly all actives have a fitted effect of over 60% in size
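HEK293T cells expressing luciferase-tagged ELG1 were exposed to compound or DMSO vehicle for 16 hr at 37 °C and 5% CO2. Luciferase activity was then measured with ONE-Glo after 30 min at room temperature.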
MCF10A rerep – DNA re-replication induction in MCF 10a cells; MCF 10A DNA re-replication, Hoechst nuclear intensity, 48 h; Potency, µM (top dose mostly 46.1 µM), inactives show at the top dose activity, positive = re-replication, most hits filed as activators; hit rate 2.9% among 350,000; AID 624296; note: % of control where 0% means no effect; nearly all actives have a fitted effect of over 50% in size
SW480 rereplic – DNA re-replication induction in SW480 cells; SW480 DNA re-replication, Hoechst DNA content imaging, 48 h; Potency, µM (doses to about 46.1 µM), for inactives: top-dose re-replication activation, hits mostly activators; hit rate 1.8% among 340,000; note: % of control where 0% means no effect; nearly all actives have a fitted effect of over 55% in size
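Image-based DNA-content assay: after two days of treatment, nuclei were labelled with the DNA dye Hoechst and imaged, and hits were compounds raising the count of nuclei showing high fluorescence intensity.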
A-T KAP1 phos – potential ataxia-telangiectasia treatments restoring KAP-1 phosphorylation; hit rate 0.19% among 320,000; Potency, µM (highest dose often 57.5 µM), without a hit: top-dose activation, hits mostly activators; F2112 A-T fibroblasts, KAP-1 phosphorylation AlphaLISA; neocarzinostatin DNA damage 30 min before lysis; note: % of control where 0% means no effect; nearly all actives have a fitted effect of over 45% in size
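ATM-like activity read as KAP-1 phosphorylation via AlphaLISA donor/acceptor antibody pairs after lysis and 6 hr at 25C. Cells were ATM-null patient fibroblasts (F2112, hTERT), dosed 60 min, then exposed to the DSB inducer NCS for 30 min.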
The depositor's hits bear a star. Calls come from the whole dose curve; as a rule, active = well fitted curve in the direction sought with a large enough effect; inconclusive = small, poorly fitted or top-dose-only effect, or another doubt; inactive = no such curve, though single readings can be large; an effect the other way counts as inactive or inconclusive. Potency is the fitted concentration of half-maximal effect.

CN(C)c1ccc(NC(=O)CSc2n[nH]c(-c3ccncc3)n2)cc1 was read as MCF10A rerep -1% and SW480 rereplic -7%.
Screening COc1cc(C(=O)NC2CCCc3c2cnn3-c2ccccc2F)cc(OC)c1OC (configuration not stated) returned p53 reactivation -3%, ELG1 DNA repair inconclusive, ELG1 genotoxic -8%, MCF10A rerep 8%, SW480 rereplic -10% and A-T KAP1 phos 5%.
CC(=O)Nc1ccc(S(=O)(=O)NC2CCCCCC2)cc1 was read as p53 reactivation -21%, ELG1 DNA repair -1%, ELG1 genotoxic -4%, MCF10A rerep 22%, SW480 rereplic -6% and A-T KAP1 phos 7%.
For Cc1ccc(OCCCCN2CCc3ccccc3C2)c(C)c1 the results were ELG1 DNA repair inconclusive, ELG1 genotoxic -5%, MCF10A rerep 25%, SW480 rereplic inconclusive and A-T KAP1 phos 35µM*.
For COC(=O)c1cn(C(=O)c2ccc(C)cc2C)c2ccccc12 the results were p53 reactivation 1%, ELG1 DNA repair -11%, ELG1 genotoxic -2%, MCF10A rerep 4.6µM*, SW480 rereplic 8.2µM* and A-T KAP1 phos -1%.
`CC(=O)N(C)c1ccc(N=NC2C(=O)N(C(N)=S)N=C2C)cc1` (configuration not stated) gave ELG1 DNA repair inconclusive, ELG1 genotoxic inconclusive, MCF10A rerep 1%, SW480 rereplic -3% and A-T KAP1 phos -3%.
For CC(=O)Nc1c(-c2ccc3ccccc3c2)nc2ccccn12 the results were p53 reactivation inconclusive, ELG1 DNA repair inconclusive, ELG1 genotoxic 21µM*, MCF10A rerep -6%, SW480 rereplic -1% and A-T KAP1 phos 0%.
For CCOC(=O)[C@H](CCc1ccccc1)N[C@@H](C)C(=O)N1C(=O)N(C)C[C@H]1C(=O)O the results were MCF10A rerep 0% and SW480 rereplic -2%.
Screening CSc1ncc(C(=O)Nc2cccc(Cl)c2)c(C)n1 returned p53 reactivation 1%, ELG1 DNA repair 11%, ELG1 genotoxic 1%, MCF10A rerep 3%, SW480 rereplic 4% and A-T KAP1 phos 3%.
For O=C(NC(=S)Nc1cc([N+](=O)[O-])ccc1O)c1ccc2c(c1)OCO2 the results were p53 reactivation inconclusive, ELG1 DNA repair inconclusive, ELG1 genotoxic 1µM*, MCF10A rerep 13µM*, SW480 rereplic inconclusive and A-T KAP1 phos 0%.
`Cn1c(=O)c(NC2CCCCC2)c2c3c(cccc31)C(=O)c1ccccc1-2` gave p53 reactivation -2%, ELG1 DNA repair 18µM*, ELG1 genotoxic -12%, MCF10A rerep 3.7µM*, SW480 rereplic 23µM* and A-T KAP1 phos 11%.
For OC[C@@H]1[C@@H](c2ccc(F)cc2)C(c2ccccc2)=NN1c1ccccc1 the results were p53 reactivation -1%, ELG1 DNA repair -1%, ELG1 genotoxic 2%, MCF10A rerep inconclusive, SW480 rereplic 18µM* and A-T KAP1 phos 18%.
C[C@@H]1CN([C@H](C)CO)C(=O)Cc2cc(NC(=O)Nc3ccccc3)ccc2O[C@@H]1CN(C)Cc1ccc2c(c1)OCO2 was read as p53 reactivation -5%, ELG1 DNA repair 16µM*, ELG1 genotoxic -13%, MCF10A rerep 20%, SW480 rereplic inconclusive and A-T KAP1 phos -8%.
`C/C(=N\NC(=O)CN(c1ccccc1)S(C)(=O)=O)c1ccccc1O` gave p53 reactivation 1%, ELG1 DNA repair 16µM*, ELG1 genotoxic -4%, MCF10A rerep -1%, SW480 rereplic 2% and A-T KAP1 phos -4%.
Screening Cc1ccc(NC(=S)N/C(=N/S(=O)(=O)c2ccccc2)c2ccccc2)cc1 returned p53 reactivation inconclusive, ELG1 DNA repair inconclusive, ELG1 genotoxic 23µM*, MCF10A rerep 0%, SW480 rereplic inconclusive and A-T KAP1 phos -2%.
NC(=O)n1c(O)c(C(=O)c2cccs2)c2cc(Cl)ccc21 was read as MCF10A rerep inconclusive and SW480 rereplic 2%.
Screening Cc1ccccc1-n1c(-c2ccoc2C)n[nH]c1=S returned p53 reactivation 4%, ELG1 DNA repair inconclusive, ELG1 genotoxic 1%, MCF10A rerep 1%, SW480 rereplic -5% and A-T KAP1 phos 25%.
Screening COc1ccc(/C=C/C(=O)C(C)(C)C)cc1OC returned p53 reactivation inconclusive, ELG1 DNA repair 17%, ELG1 genotoxic 1%, MCF10A rerep -1%, SW480 rereplic 1% and A-T KAP1 phos 7%.
Screening COCCN(Cc1ccc(F)cc1)C(=O)c1cc2ccccc2oc1=O returned p53 reactivation 1%, ELG1 DNA repair -1%, ELG1 genotoxic -1%, MCF10A rerep -1%, SW480 rereplic -12% and A-T KAP1 phos -10%.
O=C(COC(=O)c1ccc(O)cc1)Nc1ccccc1 was read as p53 reactivation -3%, ELG1 DNA repair inconclusive, ELG1 genotoxic 0%, MCF10A rerep -5%, SW480 rereplic 25% and A-T KAP1 phos -2%.
COC(=O)[C@@]1(Cc2ccc(F)cc2)[C@H]2c3cc(C(=O)N(C)C)n(Cc4ccccc4)c3C[C@H]2CN1C(=O)c1ccccc1 was read as p53 reactivation -2%, ELG1 DNA repair -19%, ELG1 genotoxic 2%, MCF10A rerep inconclusive, SW480 rereplic inconclusive and A-T KAP1 phos -2%.
`COc1ccc(CNC(=O)[C@H](Cc2c[nH]c3ccccc23)NC(=O)[C@@H]2Cc3ccccc3CN2)cc1` gave ELG1 DNA repair 5%, ELG1 genotoxic 2%, MCF10A rerep 15%, SW480 rereplic 10% and A-T KAP1 phos 6%.
Screening COc1ccccc1Nc1nc(NCC(C)C)nc(N)c1[N+](=O)[O-] returned p53 reactivation -6%, ELG1 DNA repair 8.2µM*, ELG1 genotoxic -7%, MCF10A rerep inconclusive, SW480 rereplic -39% and A-T KAP1 phos 35%.

Source: PubChem (National Center for Advancing Translational Sciences (NCATS))
